# TDP1 inh: blocks human tyrosyl-DNA phosphodiesterase 1; Q9NUW8; recombinant TDP1, AlphaScreen DNA substrate cleavage; Potency, µM (doses to about 130 µM), without a hit: at the top dose activity change, negative = inhibition, actives largely listed as inhibitors; 350,000 compounds, 0.28% hits; AID 485290; note: potency is the fitted concentration of half-maximal effect; nearly all actives have a fitted effect of over 40% in size
# Target sequence (Q9NUW8 whole entry, looked up): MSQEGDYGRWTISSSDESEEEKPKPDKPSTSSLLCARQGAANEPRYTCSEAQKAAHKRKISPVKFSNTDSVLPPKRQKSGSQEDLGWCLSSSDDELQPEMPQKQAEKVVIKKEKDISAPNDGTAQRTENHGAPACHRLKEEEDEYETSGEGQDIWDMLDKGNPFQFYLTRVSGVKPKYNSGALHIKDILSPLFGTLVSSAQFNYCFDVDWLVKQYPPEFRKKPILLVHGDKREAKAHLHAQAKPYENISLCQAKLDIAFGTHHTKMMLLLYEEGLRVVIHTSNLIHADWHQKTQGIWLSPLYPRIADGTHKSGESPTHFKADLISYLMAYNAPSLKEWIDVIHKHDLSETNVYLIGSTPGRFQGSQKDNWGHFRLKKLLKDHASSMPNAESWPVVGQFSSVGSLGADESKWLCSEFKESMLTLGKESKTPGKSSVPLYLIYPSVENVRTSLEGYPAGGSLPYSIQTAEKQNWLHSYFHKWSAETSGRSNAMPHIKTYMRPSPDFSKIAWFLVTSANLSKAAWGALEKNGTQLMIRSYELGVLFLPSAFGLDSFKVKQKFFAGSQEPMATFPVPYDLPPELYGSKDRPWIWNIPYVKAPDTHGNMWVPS
#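 AlphaScreen read-out: signal falls as enzyme removes the 3' tyrosine-FITC from a 5'-biotinylated DNA oligo (15 nM, 5 min, RT). Enzyme was E. coli-made recombinant Tdp1 at 1 nM, exposed to compound for 15 min beforehand; beads 10 ug/ml, 10 min.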
# Giardia killer: kills Giardia lamblia; Giardia lamblia trophozoite viability; activity change, % at 7.66 µM, hits read low; 340,000 compounds, 0.15% hits; in the data active = activity change below about -80%; inconclusive = between about -30% and that limit;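 note: parasites exposed to compound for two days anaerobically before the ATP read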
#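 Luminescence from cellular ATP indicates surviving trophozoites (100 cells/well) following 48 hrs anaerobic compound treatment at 37 deg C; signal develops 15-30 min at room temperature.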
# TDP1 cell noCPT: qHTS for Inhibitors of human tyrosyl-DNA phosphodiesterase 1 (TDP1): qHTS in cells in absence of CPT; Potency, µM (top dose mostly 46.2 µM), inactives show at the highest dose activity change, negative = growth inhibition, actives largely listed as inhibitors; 420,000 compounds, 15% hits; DT40 Tdp1-/- hTDP1 cells, no CPT, ATP luminescence, 48 h; note: potency is the fitted concentration of half-maximal effect; nearly all actives have a fitted effect of over 55% in size
#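 No-CPT arm: Tdp1-/-;hTDP1 DT40 cells (400/well) plus compounds, incubated ≥48 hr at 37 °C. Readout CellTiter-Glo luminescence.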
# DT40 TDP1 CPT: growth inhibition of DT40 Tdp1-/-;hTDP1 cells with camptothecin (screen for TDP1 inhibitors). chicken DT40 Tdp1-/-;hTDP1 cells + 20 nM CPT, ATP luminescence, 48 h. Potency, µM (top dose mostly 46.2 µM), for the others: top-dose activity change, negative = growth inhibition, usual class: inhibitors. 420,000 compounds, 12% hits. AID 686979; note: potency is the fitted concentration of half-maximal effect; nearly all actives have a fitted effect of over 55% in size
#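 Chicken DT40 Tdp1-/- cells stably complemented with human TDP1 were seeded at 400 cells/well in medium containing 20 nM camptothecin, exposed to pin-transferred compounds, and grown at 37 °C for at least 48 hr. Viability was read as ATP luminescence.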
# IL-1B inflam inh: blocks inflammasome-driven IL-1 beta release. AID 743279. activity change, % at 57.5 µM. THP-1 LPS/ATP IL-1B secretion, AlphaLISA, 16 h; active compounds read low. 360,000 compounds, 4.7% hits; in the data active = activity change below about -50%; inconclusive = mostly about -30% to -49%
#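 THP-1 cells pretreated 1 hr with compounds (up to 57.5 uM final), then stimulated with LPS (250 ng/mL final) plus ATP (1.25 mM final); secreted IL-1B measured by AlphaLISA after 16 hr, decreased signal indicating inhibition.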
# ELG1 repair inh: inhibitors of ELG1-dependent DNA repair in HEK293T cells; HEK293T ELG1-luciferase reporter, luminescence, 16 h; DNA damage induced by 5-fluorouridine; Potency, µM (top dose mostly 46.1 µM), without a hit: top-dose activity change, negative = inhibition, usual class: inhibitors; 330,000 compounds, 2.3% hits; note: potency is the fitted concentration of half-maximal effect; nearly all actives have a fitted effect of over 55% in size
#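 DMSO vehicle served as the neutral condition. Each well held 2,000 cells given 5-fluorouridine plus compound; after 16 hr at 37 °C/5% CO2, ONE-Glo was added and luciferase measured 30 min later.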
# * = called active by the depositor; ? = inconclusive; . = not tested or not shown; [ ] = dose if it differs, or a comment. Only some compounds are listed: those with a hit (about 19% of all), similar ones and a draw of the others. Unless noted, calls come from the whole dose curve; as a rule, active = well fitted curve in the direction sought with a large enough effect; inconclusive = small, poorly fitted or top-dose-only effect, or another doubt; inactive = no such curve, though single readings can be large; an effect the other way counts as inactive or inconclusive. % is set by controls: 0 for no effect and ±100 for the full control effect.
SMILES,TDP1 inh,Giardia killer,TDP1 cell noCPT,DT40 TDP1 CPT,IL-1B inflam inh,ELG1 repair inh
O=c1c2nncn2ccn1-c1ccc(F)c(F)c1,-3.6%,.,-4.8%,-20.5%,.,.
Cc1ccccc1NC(=O)c1ccccc1N(C)S(=O)(=O)c1ccccc1,.,-14.6,?,14.4%,-6.4,.
Cc1ccc2c(c1)COc1c3ccc(C(=O)NCC4CC4)cc3nn1-2,2.4%,12.5,20.6µM*,?,3.5,?
O=C(COc1ccc(C(=O)c2ccccc2)cc1)NCC1CCCCC1,0.0%,13.0,16.4µM*,16.4µM*,-14.5,-14.0%
O=C1c2ccccc2-c2cc(Br)ccc2NC1O (stereo not drawn),.,.,?,-20.0%,0.9,.
Cc1ccc(/C=C2\CCC3=C2OC(N)=C(C#N)C3c2ccc(C)cc2)cc1 (stereo not drawn),7.1%,6.4,6.51µM*,4.61µM*,-69.9*,?
Cc1ccc(C)c(S(=O)(=O)N2CCN(CC(=O)NC(=O)NCc3ccco3)CC2)c1,2.6%,7.1,?,-16.4%,-7.5,?
CC(=O)c1ccc(N2C(=O)N(Cc3cc(C)ccc3C)c3ccccc3S2(=O)=O)cc1,5.4%,.,18.4µM*,23.1µM*,.,.
Nc1nnnn1/N=C/c1cccc(Oc2ccccc2)c1,9.5%,8.0,-3.8%,-3.5%,2.7,?
CC(C)C[C@H](NC(=O)[C@H](Cc1ccccc1)NC(=O)c1cnccn1)B(O)O,.,.,0.0075µM*,0.0042µM*,.,.
Cc1cc(N2CCN(c3ccccn3)CC2)n2cc(-c3ccccc3)nc2n1,4.2%,22.3,18.4µM*,20.6µM*,-10.1,?
CN(C)c1cc2c(c(N(C)C)c1)C(=O)c1ccccc1C2=O,-9.2%,-27.7,?,?,-50.2*,?
COc1ccc(Cn2cc(CN3CC(N4CCN(CCO)CC4)CS3(=O)=O)nn2)cc1 (stereo not drawn),.,.,-14.1%,-0.8%,16.6,.
CC(OC(=O)C1CC2CCCC(C1)C2=O)C(=O)Nc1cccc([N+](=O)[O-])c1 (stereo not drawn),0.0%,?,?,?,13.7,-36.5%
COC(=O)c1ccc(NC(=S)NC2CCCCC2)cc1,4.8%,2.0,0.2%,-21.7%,-2.9,?
CCN1CCN(Cc2ccc(NC(=O)c3ccc(C)c(NC(=O)c4cccc(-c5cn[nH]c(=O)c5)c4)c3)cc2C(F)(F)F)CC1,.,-9.2,16.4µM*,?,-96.5*,?
COc1ccc(C(=O)COC(=O)c2nc3nccc(C)n3n2)cc1F,0.1%,11.0,-15.6%,-12.2%,-1.8,17.1%
CCOc1ccc(N(CC)S(=O)(=O)N2CCCC(C(=O)Nc3ccc(OC)c(Cl)c3)C2)cc1 (stereo not drawn),0.0%,.,23.1µM*,16.4µM*,.,.
CC(C)CCN(C(=O)CCSc1ccc(F)cc1)c1c(N)n(Cc2ccccc2)c(=O)[nH]c1=O,-3.8%,-8.4,?,?,-10.3,2.0%
O=C(CSc1nc2ccccc2c2nc3ccccc3n12)NCc1ccco1,.,-3.6,23.1µM*,25.9µM*,-4.4,3.4%
CCOc1ccc(CNC(=O)c2ccc(Sc3ccc(Cl)cc3)c(NC(C)=O)c2)cc1,7.8%,-14.5,18.4µM*,23.1µM*,?,?
COc1cccc(CSc2nc3ccccc3c3nc(CCn4c(C)nc5ccccc54)nn23)c1,6.4%,.,-26.2%,?,.,.
O=C1CC(/C=C/c2ccccn2)=Nc2ccccc2N1,5.0%,13.1,14.6µM*,?,-75.0*,?
COC(C(=O)Nc1ccc(S(=O)(=O)Nc2ccc(F)cc2)cc1)c1ccccc1 (stereo not drawn),0.6%,22.7,?,?,-100.7*,-6.0%
CCN1CCN(Cc2ccc(NC(=O)c3cc(NC(=O)c4ccno4)cc(OC)c3)cc2C(F)(F)F)CC1,3.5%,12.2,23.1µM*,?,?,2.3%
SMILES,TDP1 inh,Giardia killer,TDP1 cell noCPT,DT40 TDP1 CPT,IL-1B inflam inh,ELG1 repair inh
Cc1cc(Cl)ccc1OCC(=O)OCC(=O)N(CC(C)C)c1c(N)n(Cc2ccccc2)c(=O)[nH]c1=O,-7.1%,-8.1,-15.2%,-26.5%,-27.9,-1.6%
Cc1cccc(Nc2ncnc3ccc(Br)cc23)c1,2.7%,17.3,?,?,-50.8*,?
COc1cc(S(=O)(=O)Nc2cccc(C)c2)ccc1NC(=O)c1ccncc1,8.1%,-11.3,13µM*,?,-11.4,?
Cc1cccc(C)c1NC(=O)C(C)Sc1n[nH]c(-c2ccncc2)n1 (stereo not drawn),6.6%[0.0935 µM],-18.8,-18.8%,-19.6%,20.3,6.9%
COc1cccc(C(=O)N/N=C(\C)CC(=O)Nc2ccc(N(C)C)cc2)c1,7.8%,3.7,-2.3%,-0.4%,-88.7*,29.2%
CN(C)c1cccc(NC(=O)C2Cc3c(-c4cccnc4)ccnc3O2)c1 (stereo not drawn),.,.,0.2%,8.4%,-7.9,.
CC1(C)Cc2ccccc2-c2nc(NCCCO)n(-c3ccccc3)c(=O)c21,1.0%,15.2,14.6µM*,23.1µM*,-8.3,?
Cc1ccccc1C(=O)O/N=C/c1c(N2CCOCC2)n(C)c2ccccc12,1.0%,4.4,1.3µM*,1.46µM*,36.7,?
CCC(C)(C)C(=O)O[C@@H]1C[C@H](C)C=C2C=C[C@H](C)[C@@H](CC[C@H]3C[C@@H](O)CC(=O)O3)[C@H]21,15.4%[21 µM],.,.,.,.,.
CCn1c(=N)n(CCOc2ccc(Br)cc2)c2ccccc21,2.3%,.,5.17µM*,5.8µM*,.,.
CCCCNC(=S)Nc1ccccc1Cc1ccccc1,-2.4%,-14.8,?,?,-12.7,?
O=C(CSc1ncccc1-c1nc2ccccc2[nH]1)NC1CC1,6.0%,24.8,-1.0%,-27.8%,-9.3,27.5%
COCC(=O)N1CCC[C@@]2(CCN(c3ccccn3)C2)C1,.,.,3.3%,12.2%,.,.
COc1ccc(-c2cc(=O)c3c(O)cc(O)c(-c4cc(-c5cc(=O)c6c(O)cc(OC)cc6o5)ccc4OC)c3o2)cc1,13.4%,.,.,.,.,.
N#Cc1nc(-c2cccc(Cl)c2)oc1NCc1cccnc1,7.9%,0.1,-17.2%,-4.9%,-10.9,0.0%
CC(=O)c1ccc(NC(=S)NNC(=O)c2ccncc2)cc1,6.5%,11.3,-7.5%,2.3%,12.8,?
COc1ccc(C(=O)N(Cc2cc(OC)c(OC)c(OC)c2)c2ccccn2)cc1,5.7%,.,20.6µM*,?,.,.
CC(Oc1ccc(Cl)cc1)c1ccnn1S(=O)(=O)c1ccccc1 (stereo not drawn),-6.7%,12.5,-4.4%,-16.6%,-12.3,-10.1%
COc1cc(C2c3c(-c4cc(C)ccc4O)n[nH]c3C(=O)N2CCCO)ccc1OCCC(C)C (stereo not drawn),8.6%,.,29.1µM*,?,.,.
